Data reported in PubChem BioAssay (NCATS).
Records with an inconclusive call do not appear. Activity calls are given as the source filed them. The call rests on the fitted dose curve; in most records, active means well fitted curve in the direction sought with a large enough effect; inconclusive means small, poorly fitted or top-dose-only effect, or another doubt; inactive means no such curve, though single readings can be large; an effect the other way counts as inactive or inconclusive.

Assays:
[1] = UWB1.289 Cancer Cell Toxicity qHTS against the NCATS CANVASS Library (AID 1347347); further: nearly all actives have a fitted effect of over 60% in size
Procedure, shortened: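 1000 cells/well seeded and rested 4 h at 37 °C before pin transfer of compounds in an 11-pnt series. Exposure 72 h at 37 °C/5% CO2; viability by CellTiter-Glo luminescence after 15 min at room temperature.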

[2] = HPAF-II 24hr Apoptosis Induction qHTS against the NCATS CANVASS Library (AID 1347356)
Procedure, shortened: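 Using an 11-point qHTS format, HPAF-II cells in DMEM/10% FBS received compounds for 24 h; doxorubicin titration as control. Caspase-3/7 activity quantified by DEVD-luciferase luminescence.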

[3] = HPAF-II 12hr Apoptosis Induction qHTS against the NCATS CANVASS Library (AID 1347358)
Procedure, shortened: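 Twelve-hour compound exposure of HPAF-II cells in DMEM with 10% FBS, then luminescent Caspase-Glo 3/7 detection after 15 min at room temperature; doxorubicin control.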

[4] = HPAF-II 18hr Apoptosis Induction qHTS against the NCATS CANVASS Library (AID 1347360)
Procedure, shortened: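 HPAF-II cells at 500/well were exposed for 18 h at 37 C to an 11-point compound series. Caspase-3/7 activity was read by Caspase-Glo luminescence after 15 min at RT.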

[5] = HEK293 12hr Apoptosis Induction qHTS against the NCATS CANVASS Library (AID 1347361)
Procedure, shortened: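 HEK293 cells (500/well) were exposed to an 11-point qHTS concentration series for 12 hours at 37 degrees C. Caspase-3/7 activity was then read by DEVD-substrate luciferase luminescence after 15 min at room temperature.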

[6] = tested on: NAD(P)H diaphorase (Clostridium kluyveri); assay: Diaphorse counterscreen qHTS: Assay Interference Panel against the NCATS CANVASS Library (AID 1347362)
Procedure, shortened: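 Clostridium kluyveri diaphorase in PBS + 0.01% Tween-20 preincubated 15 min with compounds. Resazurin and NADH then added for 5 min at room temperature in the dark; resorufin fluorescence read (ex 525, em 598).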

[7] = target: Luciferin 4-monooxygenase (Photinus pyralis) (UniProt P08659); assay: Firefly luciferase counterscreen qHTS: Assay Interference Panel against the NCATS CANVASS Library (AID 1347363); further: series mostly up to about 57 µM
Luciferin 4-monooxygenase (Photinus pyralis), sequence (P08659 whole entry, looked up): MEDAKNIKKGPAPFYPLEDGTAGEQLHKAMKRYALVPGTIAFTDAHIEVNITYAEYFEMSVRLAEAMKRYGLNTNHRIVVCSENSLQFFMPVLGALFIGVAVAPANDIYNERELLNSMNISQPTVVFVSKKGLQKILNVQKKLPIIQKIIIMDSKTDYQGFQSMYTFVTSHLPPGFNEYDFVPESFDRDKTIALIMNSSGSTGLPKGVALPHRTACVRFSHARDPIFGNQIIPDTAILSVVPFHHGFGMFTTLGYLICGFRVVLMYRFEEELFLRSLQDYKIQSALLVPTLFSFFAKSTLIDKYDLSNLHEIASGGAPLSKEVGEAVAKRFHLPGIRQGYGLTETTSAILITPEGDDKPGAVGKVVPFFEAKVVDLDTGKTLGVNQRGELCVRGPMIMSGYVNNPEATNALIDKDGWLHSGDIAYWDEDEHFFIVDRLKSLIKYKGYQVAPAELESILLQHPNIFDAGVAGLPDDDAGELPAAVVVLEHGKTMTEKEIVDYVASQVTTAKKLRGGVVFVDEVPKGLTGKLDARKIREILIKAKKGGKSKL
Procedure, shortened: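 Purified P. pyralis luciferase (0.04 ug/mL, 4x reagent) added to Tris-acetate buffer with 0.013 mM D-luciferin, 0.013 mM ATP and 13.3 mM Mg-acetate; compounds preincubated 15 min, then luminescence read after 5 min, RT.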

[8] = KB-8-5-11 Cancer Cell Toxicity qHTS against the NCATS CANVASS Library (AID 1347364); further: nearly all actives have a fitted effect of over 75% in size
Procedure, shortened: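 Luminescent ATP signal (CellTiter-Glo, 10 min at room temperature) measured cell survival of KB-8-5-11 after 72 hr compound treatment. For confirmation, the cells were also grown with 1uM tariquidar.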

[9] = KB-3-1 Cancer Cell Toxicity qHTS against the NCATS CANVASS Library (AID 1347366); further: nearly all actives have a fitted effect of over 75% in size
Procedure, shortened: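 KB-3-1 cells (500/well) in DMEM with 10% FBS were exposed to compounds for 72 h at 37C. Viability was read by CellTiter-Glo luminescence.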

[10] = qHTS for ATAD5 Agonist screened against the NCATS CANVASS Library (AID 1347367);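 further: luciferase reporter driven by ATAD5 which rises upon DNA damage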
Procedure, shortened: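 Luciferase reporter under ATAD5 control, stably integrated in HEK293T cells (2000/well). Compounds (11 points) incubated 16 h at 37C; viability read first by CellTiter-Fluor, then luminescence reporting ATAD5 activation. MMS positive control.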

[11] = J3T Cancer Cell Toxicity qHTS against the NCATS CANVASS Library (AID 1347371);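 further: J3T is a canine glioma cancer cell line seeded at 500 cells per well; series mostly up to about 46 µM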
Procedure, shortened: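 ATP-based cytotoxicity in canine J3T cells: 72 hr exposure at 37C, 11-point titration, CellTiterGlo luminescent detection.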

[12] = target: Nuclear receptor subfamily 1 group I member 3 (Homo sapiens) (UniProt Q14994); assay: qHTS for Constitutive Androstane Receptor (CAR) Antagonist screened against the NCATS CANVASS Library (AID 1347372);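 further: cells stimulated with 50 nM CITCO agonist so inhibition reflects antagonism; luciferase from CYP2B6 promoter reporter driven by hCAR in HepG2 cells; series mostly up to about 46 µM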
Nuclear receptor subfamily 1 group I member 3 (Homo sapiens), sequence (Q14994 whole entry, looked up): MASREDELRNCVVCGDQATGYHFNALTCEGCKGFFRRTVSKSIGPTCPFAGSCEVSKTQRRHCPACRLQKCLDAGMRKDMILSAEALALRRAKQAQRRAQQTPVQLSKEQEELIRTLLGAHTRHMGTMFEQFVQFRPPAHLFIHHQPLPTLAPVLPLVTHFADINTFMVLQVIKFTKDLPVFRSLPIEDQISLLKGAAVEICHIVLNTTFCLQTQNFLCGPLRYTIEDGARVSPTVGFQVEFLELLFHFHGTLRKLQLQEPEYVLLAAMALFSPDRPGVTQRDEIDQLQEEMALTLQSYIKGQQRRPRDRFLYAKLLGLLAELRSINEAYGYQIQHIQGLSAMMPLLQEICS
Procedure, shortened: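 Luminescence readout (ONE-Glo, 30 min RT) of CYP2B6-2.2kb reporter in HepG2-hCAR cells after 24hr, 37C treatment with compound against 50 nM CITCO; CellTiter-Fluor viability read beforehand.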

[13] = 10-beta competent E. coli microbial cell viability qHTS against the NCATS CANVASS Library (AID 1347376); further: series mostly up to about 46 µM
Procedure, shortened: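 Overnight 37C exposure of 10-beta E. coli (0.2 OD) to an 11-point concentration series; ATP-based luminescence after 20 min room-temperature reagent incubation; daunomycin as control.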

[14] = Inflammasome Signaling qHTS Counterscreen: IL-1-beta AlphaLISA counterscreen against the NCATS CANVASS Library (AID 1347381);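 further: cell-free check with purified IL-1β in medium and no THP-1 cells; series mostly up to about 57 µM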
Procedure, shortened: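 Here, no cellular stimulation occurs; compounds in an 11-point series meet 4 pg purified IL-1-beta directly. Bead-based AlphaLISA detection follows (1 h acceptor/antibody, then 30 min donor, dark, room temperature), with excitation at 680 nm.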

[15] = Cytotoxicity qHTS for assessment of Hepg2 cells membrane integrity screened against the NCATS CANVASS Library (AID 1347387)
Procedure, shortened: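 Membrane damage in HepG2 monolayers was estimated from released LDH, measured with CytoTox-ONE (ex 560/em 590 nm), after 5 hr treatment across 0.59 nM - 46 uM final.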

[16] = qHTS assay for small molecule disruptors of mitochondrial membrane potential screened against the NCATS CANVASS Library (AID 1347389); further: series mostly up to about 46 µM; nearly all actives have a fitted effect of over 60% in size
Procedure, shortened: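 Cells (HepG2) seeded the day before received compound or DMSO for 1 hr, then Mito-MPS dye for 30 min at 37C; emission at 590 nm over 535 nm gave the polarization signal.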

[17] = Vero-766 cells viability qHTS against the NCATS CANVASS Library: Counterscreen for Zika virus inhibition assay (AID 1347394); further: series mostly up to about 46 µM; nearly all actives have a fitted effect of over 60% in size
Procedure, shortened: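 Vero 766 cells (1000/well), without Zika virus, were exposed to compounds for 72 h at 37C. Viability was measured by CellTiter Glo luminescence. Media-only wells served as 100% inhibition.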

[18] = Viability qHTS for inhibitors of the SERCaMP assay screened against the NCATS CANVASS Library (AID 1347400); further: series mostly up to about 92 µM; nearly all actives have a fitted effect of over 70% in size
Procedure, shortened: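 Measures loss of viability in SERCaMP reporter SH-SY5Y cells treated for 48 h with compounds; luminescent ATP detection by CellTiter-Glo.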

[19] = Redox Reaction Profiling qHTS: Assay Interference Panel against the NCATS CANVASS Library (AID 1347401)
Procedure, shortened: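 Fluorescence read-out (525 nm excitation, 598 nm emission) at time zero and after 15 min in the dark tracked resorufin formation. Mix: 5 uM resazurin, 200 uM DTT, HEPES pH 7.3 buffer with NaCl.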

Measured: Potency

C[C@]12CC(O)C3[C@@H](CCC4C[C@@H](O)CC[C@@]43CO)[C@@]1(O)CCC2C1=CC(=O)OC1 (stereo not given in full)
inactive: all assays above

CO[C@@H](/C=C/CC/C=C/C(=O)O)[C@@H](O)[C@H](C)/C=C(\C)[C@@H](O)[C@H](C)C(=O)CCCC1CC(=O)NC(=O)C1
inactive: all assays above

CCCC[C@@H]1CC[C@H]2CCCC(CCC)N12 (stereo not given in full)
not listed: [1]
inactive: all other assays above

CCN1C[C@]2(C)CC[C@H](O)[C@]34C1C(C[C@H]23)[C@@]12CC[C@H](CC14)[C@](O)(COC(=O)c1ccc(OC)c(OC)c1)[C@H]2O (stereo not given in full)
inactive: all assays above
